Screening results (PubChem BioAssay)
Rows were chosen to be rich in hits. Some 3.8% of all compounds tested hit in one or more screens of this group.
Y pestis TopoI: Y. pestis Topo-I inhibition via cleavage products. Y. pestis Topo-I cleavage product accumulation, plate reader. activity, % at 10 µM. AID 504884. hit rate 0.064% among 360,000; in the data active = activity above about 50%, passing the limit was not always enough
GDH-TPI inh: counter-screen for M. tuberculosis FBA inhibitors: GDH-TPI coupled enzymes; AID 588335; hit rate 1.2% among 360,000; inhibition, % at 4.8 µM; GDH-TPI coupled enzyme counterscreen, NADH absorbance; in the data active = inhibition above about 30%;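 also: 0% = DMSO wells and 100% = wells lacking the enzyme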
Mtb hypoxia rep: Mtb hypoxia fluorescent reporter inhibition; M. tuberculosis hypoxia-regulated fluorescent reporter, fluorescence; fluorescence inhibition, % (no concentration beside the values); hit rate 0.1% among 300,000; in the data active = fluorescence inhibition mostly above about 23%, no sharp cut-off; inactive = mostly below about 17%
Mtb FBA inh: inhibits M. tuberculosis FBA enzyme | purified M. tuberculosis FBA, fluorescence read-out | inhibition, % at 1 µM | hit rate 2.3% among 360,000 | AID 588726; in the data active = inhibition above about 27%;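 also: 0% = vehicle and 100% = reference inhibitor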
Target sequence (P9WQA3 whole entry, looked up): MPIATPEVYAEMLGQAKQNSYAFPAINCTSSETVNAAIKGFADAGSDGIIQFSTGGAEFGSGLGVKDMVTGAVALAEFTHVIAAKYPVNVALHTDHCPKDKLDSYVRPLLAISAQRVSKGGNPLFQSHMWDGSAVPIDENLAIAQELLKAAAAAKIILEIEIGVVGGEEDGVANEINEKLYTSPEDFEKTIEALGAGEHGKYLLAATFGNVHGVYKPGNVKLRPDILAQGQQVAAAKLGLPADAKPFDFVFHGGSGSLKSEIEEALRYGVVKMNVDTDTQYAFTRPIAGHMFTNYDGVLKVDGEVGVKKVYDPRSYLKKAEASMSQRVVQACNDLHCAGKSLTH
PrPC TRFRET: reduces human prion protein on the cell surface | inhibition, % at 13.8 µM | P04156 | cell surface PrPC, TR-FRET read-out | AID 720596 | hit rate 0.43% among 370,000; in the data active = inhibition above about 24%; also: 0% = median of the test wells and 100% = reference compound wells
PrP 5UTR inh: inhibition of PrP 5' UTR reporter expression; hit rate 0.35% among 340,000; cell-based PrP 5' UTR mRNA reporter, plate reader; inhibition, % (test concentration not listed); AID 488862; in the data active = inhibition above about 52%; also: 0 = median of the neutral control wells
* = called active by the depositor; / = no result shown; + = active, no number.

SMILES	Y pestis TopoI	GDH-TPI inh	Mtb hypoxia rep	Mtb FBA inh	PrPC TRFRET	PrP 5UTR inh
O=C(NN=Cc1ccncc1)/C(=C/c1ccccc1)NC(=O)c1ccccc1	/	/	7.6	/	/	/
CCCCc1cn(C(CCCCN)C(=O)N2CCNCC2)nn1 (stereo not drawn)	/	/	8.7	/	/	/
CCc1ccc(/C=C2/SC(N3CCOCC3)=NC2=O)cc1	20.1	47.1*	8.5	-2.8	10.1	-11.6
COc1cccc(-c2c(C(=O)N/N=C/c3sccc3C)nnn2-c2nonc2N)c1	2.0	34.8*	/	-0.7	-2.1	-18.6
S=c1[nH]nc(-c2ccc(Cl)cc2)n1N=Cc1cccs1	/	/	-1.2	/	/	/
COc1cc(F)cc(-c2ccc3c(c2)c(C#Cc2ccsc2)c(-c2cc(OC)cc(OC)c2)n3C)c1	-6.2	31.4*	8.5	13.9	2.5	-12.3
CCCOc1ccc(/C(O)=C2/C(=O)C(=O)N(c3ccccn3)C2c2ccc(OC)cc2)cc1C (stereo not drawn)	55.8*	2.5	-2.0	1.7	17.1	-22.2
CC(=NNc1cc(C(F)(F)F)ccc1Cl)c1ccncc1	/	/	0.1	/	/	/
CN(C)c1ccc(/C=N/NC(=O)c2ccccn2)cc1	-4.6	24.9	/	-0.1	-4.2	-9.5
Cc1occc1C(=O)NN=C/C=C/c1ccccc1[N+](=O)[O-]	/	/	13.8	/	/	/
CCC(=NCCC(c1ccccc1)c1ccccc1)c1c(O)[nH]c(=O)[nH]c1=O	66.1*	7.4	-7.1	-2.9	14.1	-6.0
Cc1cc(-c2ccc(/C=N/n3cnnc3)o2)ccc1Cl	6.5	33.0*	/	-1.5	-18.2	-16.3
N/C(=N\OC(=O)/C=C/c1ccccc1)c1ccccn1	3.4	9.3	/	-4.4	1.1	-82.3
[O-]C1=N[N+](=Cc2ccccc2Cl)CC1	/	/	10.1	/	/	/
Cc1ccc(-c2nnc(SCC#CCOC(=O)c3cccs3)o2)cc1	55.7*	-2.1	16.4	1.6	2.7	-26.3
Cc1ccc(NS(=O)(=O)c2c(C)nc3sccn3c2=O)cc1	12.5	24.4	3.7	2.1	-0.4	-10.9
CCn1c(=S)sc2c(=O)[nH]c(SCC(=O)Nc3cc(OC)ccc3OC)nc21	10.6	34.0*	6.8	-2.0	4.1	-17.9
N=c1c(S(=O)(=O)c2ccc(Br)cc2)cc2c(=O)n3ccccc3nc2n1CCN1CCOCC1	2.0	-0.7	-6.8	+	-18.4	-19.2
CCc1cc2c(=O)c(-c3nc4ccccc4n3C)c(C(C)C)oc2c(CN2CCN(C)CC2)c1O	4.9	0.6	1.7	16.9	-3.3	-36.1
O=C(Nc1ccc2cn[nH]c2c1)c1c(Cl)cccc1Cl	0.4	0.8	3.0	0.0	1.8	-1.1
O=C(O)c1ccc(N2N=C(c3ccccc3)CC2c2ccccc2)cc1 (stereo not drawn)	4.4	32.2*	10.0	+	6.3	-22.6
CC(C)c1ccc(/C=C2\SC(=O)N(CC(=O)NCCCn3ccnc3)C2=O)cc1	30.6	47.4*	1.5	1.6	-8.5	-47.4
CC1CCC(=O)N(C(CSc2ccccc2)Cc2ccccc2)CC1 (stereo not drawn)	/	/	-3.9	/	/	/
NC(=O)C1CCCNc2c(I)cc([N+](=O)[O-])cc2C(=O)NC(CO)C(=O)NC(Cc2ccc(O)cc2)C(=O)N1 (stereo not drawn)	/	/	2.8	/	/	/
O=C(c1cc(-c2ccccc2Cl)nc2ccc(Br)cc12)N1CCN(c2ccccn2)CC1	55.4*	6.3	-0.9	4.3	9.5	-15.1
SMILES	Y pestis TopoI	GDH-TPI inh	Mtb hypoxia rep	Mtb FBA inh	PrPC TRFRET	PrP 5UTR inh
C=CCn1c(=O)c2ccccc2n2c(SCC(=O)O)nnc12	4.8	9.0	5.9	2.8	-1.3	-25.1
COc1cc(C2Nc3ccccc3NC3=C2C(=O)CC(c2ccc(OC)c(OC)c2)C3)ccc1O (stereo not drawn)	2.5	43.8*	-14.0	0.3	-4.1	-20.6
COCCNC(=O)C(=O)NN=Cc1ccc(C(=O)OC)cc1	/	/	6.6	/	/	/
Cn1c(O)c(N=NC(=N)N)c2ccccc21	1.2	40.0*	-1.8	-1.7	-7.9	-3.8
CCOC(=O)c1sc(NC(=S)NC(=O)c2ccc(OC)cc2)nc1C	-2.5	14.8	3.4	0.5	-0.8	-48.8
CCN1c2ccccc2-c2nc3ccccc3n2C1c1cccs1 (stereo not drawn)	16.8	7.0	6.6	+	4.5	-12.7
CCOC(=O)c1[nH]c2ccccc2c1NC(=O)CN1CCCCC1	-1.1	8.7	/	3.5	-2.8	-24.2
Cc1ccc(C2C3C(=O)N(c4ccccc4)C(=O)C3[C@]3(C)C(=O)N(Cc4ccccc4)CC(=O)N23)o1 (stereo partly drawn)	/	/	10.9	/	/	/
Oc1ccc(/C=N/Nc2ncnc3nc[nH]c23)cc1	-10.8	74.0*	/	-0.7	1.9	/
